# Screening results deposited in PubChem BioAssay by The Scripps Research Institute Molecular Screening Center.
# ssDAF12 agonist: activators of S. stercoralis DAF-12 nuclear receptor; HEK293 ssDAF-12/GRIP1 lit1-tk-luc reporter, luminescence; % of 3 µM dafachronic acid response; activation, % at 6.8 µM; 370,000 compounds, 1% hits; AID 652126;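 active = activation above the mean over all tested compounds plus 3 SD, cut at about 0.9% in these data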
# hgDAF12 agonist: activates the H. glycines DAF-12 receptor ligand-binding domain. HEK293 GAL4-hgDAF12 UAS-luciferase reporter, agonist luminescence; normalized to butyrate control. 370,000 compounds, 1.8% hits. activation, % at 6.8 µM;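 active = activation above a cutoff set at the mean of all screened compounds plus 3 SD, cut at about 10% in these data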
# DAX1 inh-1: inhibitors of DAX1 repression of SF-1 activated StAR promoter | inhibition, % at 6.8 µM | AID 652010 | 370,000 compounds, 1.1% hits | HEK293T StAR-luciferase reporter, SF-1/DAX-1 repression relief;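 active = inhibition above the mean over all tested compounds plus 3 SD, cut at about 3.6% in these data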;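 note: higher inhibition means more luminescence from relief of DAX-1 repression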
# hcDAF-12 act: activates DAF-12 receptor from parasite H. contortus. AID 652067. activation, % at 6.8 µM. HEK293 hcDAF-12 lit1-tk-luc reporter, luminescence; 0% DMSO, 100% Δ7-dafachronic acid. 370,000 compounds, 1.4% hits;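 active = activation above the mean of all tested compounds plus 3 SD, cut at about 5.5% in these data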
# DAX1 inh-2: inhibitors of human orphan nuclear receptor DAX1 (NR0B1). P51843. HEK293 Gal4-DAX1 luciferase reporter, luminescence. inhibition, % at 6.75 µM. 340,000 compounds, 0.99% hits. AID 504766;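 active = inhibition above the mean over all tested compounds plus 3 SD, cut at about 4.2% in these data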;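 note: inhibition shows as a rise in luminescence from relieved DAX1 repression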
# hgDAF12 ag: hgDAF-12 agonism, confirmation assay; shares compounds with hgDAF12 agonist; HEK293 GAL4-hgDAF12 luciferase reporter, agonist mode; percent of butyrate response; activation, % at 6.8 µM; 3,300 compounds, 80% hits; AID 743050;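 active = mean activation over triplicate wells above the hit cutoff derived from the earlier primary screen, cut at about 11% in these data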
# LXR ag 2: counter-screen for DAF-12 agonists: agonists of human LXR-beta. shares compounds with hgDAF12 agonist. HEK293 Gal4-LXR luciferase reporter, 24 h. activation, % at 6.8 µM. 3,300 tested, under 10 active. AID 743051;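 active = mean activation of the triplicate above a set limit carried over from the primary screen, none filed active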
# Target sequence (P55055 whole entry, looked up, the tested form may be a part): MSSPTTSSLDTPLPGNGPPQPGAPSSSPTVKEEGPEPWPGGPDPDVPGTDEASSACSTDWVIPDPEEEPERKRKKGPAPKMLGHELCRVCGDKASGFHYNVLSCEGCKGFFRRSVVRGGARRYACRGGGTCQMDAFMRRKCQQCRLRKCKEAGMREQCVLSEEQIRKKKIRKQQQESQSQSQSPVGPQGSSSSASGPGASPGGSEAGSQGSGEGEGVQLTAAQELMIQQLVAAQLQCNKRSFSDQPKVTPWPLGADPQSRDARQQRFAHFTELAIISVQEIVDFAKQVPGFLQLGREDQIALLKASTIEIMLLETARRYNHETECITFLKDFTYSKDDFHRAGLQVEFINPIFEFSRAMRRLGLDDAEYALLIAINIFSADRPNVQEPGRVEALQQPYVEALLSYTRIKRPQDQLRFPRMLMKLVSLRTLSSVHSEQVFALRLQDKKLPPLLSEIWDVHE
# Hits are given with their value; - = inactive; . = not tested or not shown. Shown are actives, neighbours in structure and some others; about 4.1% of the full set was active somewhere.
SMILES,ssDAF12 agonist,hgDAF12 agonist,DAX1 inh-1,hcDAF-12 act,DAX1 inh-2,hgDAF12 ag,LXR ag 2
COC(=O)c1cc2c(c3c4ccccc4n(S(=O)(=O)c4cccc(C)c4)c13)C(=O)N(Cc1ccc(N(C)C)cc1)C2,-,-,-,-,.,.,.
COc1cccc(-c2cn3nc(C)c(C)nc3n2)c1,-,15.3,-,-,-,13.6,-
COC(=O)c1sc(NC(=O)c2ccc(C)o2)nc1C,-,14,-,-,-,10,-
COc1ccc(NC(=O)c2ccc(OC(F)F)cc2)cc1Cl,1.4,17,3.7,-,-,12,-
CC(C)(N[C@@H](Cc1c[nH]c2ccccc12)C(=O)NCCc1c[nH]c2ccccc12)C(=O)NC1CCCCC1,-,-,.,-,.,.,.
O=C(Nc1ccc2c(c1)OCO2)c1cc(C2CCCCN2C(=O)CCc2ccccc2)on1 (centres undefined),-,-,-,-,.,.,.
Cc1ccc(Nc2nnc(SCC3CCCCO3)s2)cc1 (centres undefined),-,-,-,-,-,.,.
CC(=O)Nc1cccc(-c2csc(Nc3ncccn3)n2)c1,1.1,19.3,-,-,.,15.7,-
CCNC(=S)Nc1ccc(-c2nc3ccccc3[nH]2)cc1,-,14.1,4.4,-,-,16.9,-
Cc1csc(NC(=O)c2ccc(Br)s2)n1,-,16.6,-,-,-,12.9,-
CCOc1cccc(C(=O)NC(=S)Nc2ccccc2)c1,-,19,-,-,-,16,-
CCN(CC)c1ccc(NC(=O)c2ccccc2F)cc1,-,14,-,5.6,-,21,-
COc1cccc(C(=O)O/N=C(\N)c2ccncc2)c1,-,16.7,-,-,-,16.1,-
Cc1cc(C)cc(NC(=O)N2CCN(Cc3nc4ccccc4c(=O)[nH]3)CC2)c1,-,-,-,-,.,.,.
O=C(c1cc(-c2ccc(Cl)cc2)on1)N1CCCC1,1.1,14,-,-,-,16,-
Cc1ccc(Nc2ncccc2C(N)=O)cc1[N+](=O)[O-],-,15.7,-,-,-,14.3,-
Cc1ccc(NC(=O)NCC2CC2(Cl)Cl)cc1 (centres undefined),-,13.3,-,-,-,-,-
CCOc1ccc(NC(=O)c2ccccn2)cc1,-,-,-,-,-,.,.
O=C(CCNC(=O)c1ccc([N+](=O)[O-])cc1)Nc1ccc(F)cc1,-,-,-,-,-,.,.
O=C(Nc1ccc(O)cc1)c1cc2ccccc2c(=O)s1,-,13.7,-,-,-,-,-
CCOC(=O)C(Cc1ccccc1)P(=O)(OCC)OCC (centres undefined),-,-,.,-,.,.,.
CC(C)=CCC/C(C)=C/CNCC(=O)N1c2ccccc2[C@]2(C)C[C@@H]3C(=O)N(C/C=C(\C)CCC=C(C)C)CC(=O)N3[C@H]12,-,-,-,-,.,.,.
CC(C)N(C[C@@H]1CSCCS(=O)(=O)N1)C1CCCCC1,-,-,-,-,.,.,.
O=C(Nc1ccccc1)c1cc2ccccc2c(=O)s1,-,18.0,-,-,-,14.5,-
CC(=O)c1nn(-c2ccc(Cl)cc2)cc1C(=O)c1ccccc1,-,-,-,-,-,.,.
SMILES,ssDAF12 agonist,hgDAF12 agonist,DAX1 inh-1,hcDAF-12 act,DAX1 inh-2,hgDAF12 ag,LXR ag 2
O=C(Nc1ccc(NC(=O)C2CC2)cn1)c1ccccc1,-,16.4,-,-,-,13.1,-
Cc1cc(C)n2cc(CSc3nnc(N)s3)nc2n1,-,-,-,-,-,.,.
CCCCCCCCN1C(=O)[C@@H](CC(=O)NCc2ccccc2)C[C@@]2(C(=O)OC)C1=C[C@H](C(C)C)O[C@@H]2C1CC1,-,-,-,-,.,.,.
C=CCN1C(=O)[C@@H](CC(=O)N2CCSCC2)[C@]2(C(=O)OC)CCCCC=C12,-,17.4,-,-,.,-,-
O=C1NC(Cc2ccccc2)c2nc3ccccc3c(=O)n2-c2cc3ccccc3cc21 (centres undefined),-,-,-,-,-,.,.
N#Cc1ccc(/C=C2\CC3(OC(=O)c4ccco4)CCCN2C3)cc1 (centres undefined),-,-,-,-,.,.,.
Cc1cc(Nc2cc(F)ccc2C)n2nc(C)nc2n1,-,-,-,-,-,.,.
Cc1cc(C)cc(-c2nc(-c3ccncc3)no2)c1,-,-,-,-,-,.,.
Fc1ccccc1NC(=S)N/N=C/c1ccccc1Br,-,16,4.3,-,-,12,-
COCC(C)Nc1ncnc2c1cnn2-c1ccc(Cl)cc1 (centres undefined),-,18,4.0,5.8,-,11,-
O=C(CCc1nc(-c2ccccc2F)no1)NCCc1c[nH]c2ccccc12,-,-,-,-,.,.,.
COCCNC(=O)/C(C#N)=C/c1cc(C)n(C2CCCCC2)c1C,-,20,4.0,-,-,-,-
Cc1ccc(NC(CC(=O)c2ccccc2)C(=O)O)cc1Cl (centres undefined),-,16,4.2,5.6,5.4,27,-
CCOC(=O)C(Cc1ccccc1)NC(=O)CCc1c(C)nc2nc(C)nn2c1C (centres undefined),-,-,-,-,-,.,.
O=S(=O)(c1cccs1)N1CCC(c2cn3ccccc3n2)CC1,-,-,-,-,.,.,.
CCn1ncc(C(=O)Nc2ccccc2C)c1C,-,-,-,-,-,.,.
Cc1ccccc1Nc1nc2ccccc2s1,-,17,-,6.2,6.2,18,-
COc1ccc(C2CC(=O)C(c3cccc(Cl)c3)=CN2Cc2ccccc2)cc1 (centres undefined),-,-,-,-,.,.,.
COc1cccc(-c2nnc(SCC(=O)OC(C)C)n2-c2ccc(Cl)cc2)c1,-,-,-,-,.,.,.
Cn1cccc1C(=O)N/N=C/c1c(Cl)cccc1Cl,-,13,-,5.9,-,12,-
COc1ccc(CCNC(=O)c2cc(-c3ccco3)on2)cc1OC,-,13.9,-,-,-,11.3,-
Cc1nonc1C1CCCN1C(=O)c1cc(COc2ccc(F)cc2F)on1 (centres undefined),-,15,-,-,-,12,-
COc1ccc(C2=Nc3ccccc3N(C(=O)c3ccc4c(c3)OCO4)C2C(=O)Nc2c(C)cccc2C)cc1 (centres undefined),-,14,-,-,.,-,-
COc1ccc(CN2CCC(CNC(=O)NC3CCCC3)CC2)cc1,-,-,-,-,.,.,.
CN1C(=O)c2cc(NC(=O)Nc3ccccc3)ccc2OC[C@H]2O[C@@H](CC(=O)NCc3ccc(-c4ccccc4)cc3)CC[C@@H]21,-,-,-,-,.,.,.
CSc1ccc(-c2cnc(N3CCC(C(N)=O)CC3)s2)cc1,-,20.8,.,-,.,17.4,-
Cc1occc1C(=O)O/N=C(\N)c1ccccc1,-,13.8,-,-,.,13.5,-
